Measured values as given in PubChem BioAssay AID1159580 (chemical genetic matrix, 2015).
Among all 5,500 compounds or so, about 2,000 (36%) were called active. Inconclusive results (about 18%) are left out. Cut-off read from the data, not from the text of the source: active = normalized growth mostly below about 0.91 (no sharp cut-off); inconclusive = no clear call, values can overlap the other calls; inactive = mostly above about 0.92. The list shows a part of the results.

Assay: chemical genetic growth profiling, strain panel (AID 1159580);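 note: tested at 20 µM; growth read once vehicle control cultures reached saturation at 30 °C; 1 = growth at the plate median or of vehicle wells; lower values mean less growth of the strain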
Conditions: S. cerevisiae deletion strains, growth OD
[1] = locus YMR307W, strain GAS1, active compounds read low

Measured: normalized growth

O=C1c2c(O)cc(O)cc2OC(c2ccc(O)c(O)c2)C1O (configuration not stated)
inactive: locus YAL013W, strain DEP1, active compounds read low 1.03 | locus YAL040C, strain CLN3, active compounds read low 1.04 | locus YCL061C, strain MRC1 (second series), active compounds read low 0.999 | locus YDR150W, strain NUM1, active compounds read low 0.987 | locus YDR363W, strain ESC2, active compounds read low 1 | locus YER002W, strain NOP16, active compounds read low 0.998 | [1] 1.01 | locus YNL175C, strain NOP13, active compounds read low 0.99 | locus YNL197C, strain WHI3, active compounds read low 0.977 | locus YNL224C, strain SQS1, active compounds read low 0.993 | locus YOR083W, strain WHI5 (second series), active compounds read low 0.991

O=C1c2ccc(O)cc2O[C@H](c2cc(O)c(O)c(O)c2)[C@H]1O
inactive: locus YBR021W, strain FUR4, active compounds read low 1 | locus YBR229C, strain ROT2, active compounds read low 0.992 | locus YCL029C, strain bik1, active compounds read low 1.02 | locus YDL035C, strain GPR1, active compounds read low 1 | locus YDL074C, strain BRE1, active compounds read low 0.939 | locus YDL101C, strain DUN1, active compounds read low 0.93 | locus YDL185W, strain tfp1, active compounds read low 0.999 | locus YDL192W, strain arf1, active compounds read low 1.01 | locus YDR101C, strain arx1, active compounds read low 1 | locus YDR162C, strain NBP2, active compounds read low 1.03 | locus YDR318W, strain mcm21, active compounds read low 1 | locus YDR388W, active compounds read low 1.01 | locus YDR502C, strain sam2, active compounds read low 1.02 | locus YEL061C, strain CIN8, active compounds read low 0.999 | locus YER110C, active compounds read low 1.02 | locus YER155C, strain BEM2, active compounds read low 1.04 | locus YER167W, strain BCK2, active compounds read low 1.04 | locus YGL078C, strain dbp3, active compounds read low 1.01 | locus YGL086W, strain mad1, active compounds read low 1.01 | locus YGL248W, strain PDE1, active compounds read low 1 | locus YGR135W, strain pre9, active compounds read low 1.01 | locus YGR252W, strain gcn5, active compounds read low 0.972 | locus YHR030C, strain SLT2, active compounds read low 1.01 | locus YHR079C, strain IRE1 (second series), active compounds read low 1.02 | locus YHR094C, strain hxt1, active compounds read low 1.02 | locus YHR129C, strain ARP1, active compounds read low 0.997 | locus YHR200W, strain rpn10, active compounds read low 0.982 | locus YIL066C, strain RNR3, active compounds read low 0.99 | locus YIL073C, strain SPO22, active compounds read low 1.07 | locus YIL125W, strain kgd1, active compounds read low 1 | locus YIR030C, strain dcg1, active compounds read low 1.03 | locus YJL095W, strain BCK1, active compounds read low 0.884 | locus YJL134W, strain LCB3, active compounds read low 1.01 | locus YJL168C, strain set2, active compounds read low 1 | locus YJR043C, strain POL32, active compounds read low 0.998 | locus YJR075W, strain HOC1, active compounds read low 1.04 | locus YKL009W, strain mrt4, active compounds read low 1.06 | locus YKL068W, active compounds read low 1.02 | locus YKL085W, strain MDH1 (second series), active compounds read low 1.01 | locus YKL085W, strain MDH1, active compounds read low 1.01 | locus YKL190W, strain CNB1, active compounds read low 1.01 | locus YKR001C, strain vps1, active compounds read low 1 | locus YLR039C, strain RIC1, active compounds read low 1.04 | locus YLR058C, strain SHM2, active compounds read low 0.92 | locus YLR102C, strain apc9, active compounds read low 1.01 | locus YLR262C, strain YPT6, active compounds read low 1.06 | locus YLR268W, strain sec22, active compounds read low 1.01 | locus YLR330W, strain CHS5, active compounds read low 1.03 | locus YLR342W, strain FKS1 (second series), active compounds read low 0.95 | locus YLR371W, strain rom2, active compounds read low 0.992 | locus YLR418C, strain cdc73, active compounds read low 1.01 | locus YML016C, strain PPZ1, active compounds read low 0.987 | locus YML032C, strain rad52, active compounds read low 1.06 | locus YML124C, strain tub3, active compounds read low 1.02 | locus YMR078C, strain ctf18, active compounds read low 1.03 | locus YMR223W, strain ubp8, active compounds read low 1.03 | [1] 1.02 | locus YNL067W, strain RPL9B, active compounds read low 1.01 | locus YNL153C, strain GIM3, active compounds read low 0.947 | locus YNL233W, strain BNI4, active compounds read low 1.02 | locus YNL250W, strain rad50, active compounds read low 1.01 | locus YNL271C, strain bni1, active compounds read low 1.01 | locus YNL298W, strain CLA4, active compounds read low 0.996 | locus YNL307C, strain MCK1, active compounds read low 1 | locus YNL322C, strain KRE1, active compounds read low 1.01 | locus YNR052C, strain pop2, active compounds read low 0.967 | locus YOL012C, strain htz1 0.815 | locus YOL147C, strain pex11, active compounds read low 1.01 | locus YOR061W, strain CKA2, active compounds read low 1 | locus YOR069W, strain VPS5, active compounds read low 1.01 | locus YOR136W, strain idh2, active compounds read low 1.05 | locus YOR144C, strain elg1, active compounds read low 1.02 | locus YOR184W, strain ser1, active compounds read low 1.02 | locus YOR316C, strain cot1, active compounds read low 1.01 | locus YPL055C, strain LGE1, active compounds read low 1.02 | locus YPR119W, strain clb2, active compounds read low 1 | locus YPR141C, strain kar3, active compounds read low 1.01 | locus YPR163C, strain tif3, active compounds read low 1.01 | locus YPR167C, strain met16, active compounds read low 1.03 | strain wtn01, active compounds read low 1.01
active: locus YJL187C, strain SWE1 (second series), active compounds read low 0.853
